Laboratory results published in the supplement of paper PMC10646978.
± gives the standard deviation.

What was measured:
Details in all cases: modulator concentration 10 µM
[1] = tested on: RAW-Dual (murine macrophage reporter line); assay: NF-kB reporter (SEAP) activity fold change vs agonist alone; higher = enhanced NF-kB activity
In short: (§1)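 RAW-Dual murine macrophage reporter cells were seeded at 50 000 per well in 384-well plates and pre-incubated 1 hour at 37 °C with compound pin-transferred to 10 μM final. After 1 hour, a PRR agonist was added and cells incubated overnight. Supernatant NF-κB (SEAP, QUANTI-Blue, 620 nm absorbance) and IRF (Lucia luciferase, QUANTI-Luc, luminescence) signals were divided by the mean agonist-only control on the same plate to give fold change. Two replicate plates were averaged, with errors by propagation.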

[2] = tested on: RAW-Dual (murine macrophage reporter line); assay: IRF reporter (Lucia luciferase) activity fold change vs agonist alone; higher = enhanced IRF activity
In short: as §1

[3] = tested on: RAW-Dual (murine macrophage reporter line); assay: viability score (confluency relative to resting cells, overnight) (fraction); higher = more viable, active = viable (0.7 or more)
In short: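 RAW-Dual macrophages in 384-well plates were incubated overnight with compound, final concentration 10 μM. Confluency images from IncuCyte were processed in IncuCyte software into two masks covering all imaged wells. The viability score is each well's confluency relative to resting cells, and a compound met the cutoff when both masks exceeded 70% of resting cells.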

[4] = agonist: CpG ODN 1826 0.5 ug/mL

| Structure (SMILES) | NF-kB reporter [1, 4] | NF-kB reporter ([1]; agonist: LPS 0.1 ug/mL) | NF-kB reporter ([1]; agonist: MPLA […]) | IRF reporter ([2]; agonist: 3'3'-cGAMP 10 ug/mL) | IRF reporter ([2]; agonist: LPS 0.1 ug/mL) | IRF reporter ([2]; agonist: MPLA […]) | viability score [3] |
| --- | --- | --- | --- | --- | --- | --- | --- |
| Cc1ccccc1Oc1ccc(S(=O)(=O)N2CCCC2)cc1 | 0.68 ± 0.03 | 1.02 ± 0.14 | 0.922 ± 0.061 | 0.385 ± 0.018 | 1.03 ± 0.14 | 1.22 ± 0.26 | 0.953 (active) |
| CC1(C)CC(NC(=O)c2cccnc2-c2nc3ccccc3s2)CC(C)(C)N1 | 0.747 ± 0.078 | 0.964 ± 0.083 | 0.948 ± 0.19 | 0.892 ± 0.048 | 1.06 ± 0.067 | 1.12 ± 0.09 | 0.998 (active) |
| O=C(CCC1CCCCC1)Nc1ccc(Br)cc1 | 1.02 ± 0.068 | 0.98 ± 0.074 | 1.07 ± 0.029 | 0.591 ± 0.029 | 0.922 ± 0.048 | 0.976 ± 0.096 | 0.986 (active) |
| COc1ccc(C(C)=NNC(=O)Nc2ccccc2)c(OC)c1 | 0.92 ± 0.083 | 0.865 ± 0.092 | 0.932 ± 0.088 | 1.02 ± 0.063 | 1.26 ± 0.2 | 1.4 ± 0.27 | 1.01 (active) |
| O=C(O)CN1C(=O)c2cccc3cccc(c23)C1=O | 1.11 ± 0.083 | 0.935 ± 0.053 | 1.01 ± 0.039 | 0.934 ± 0.053 | 0.911 ± 0.14 | 0.956 ± 0.22 | 0.998 (active) |
| O=C(O)c1cc([N+](=O)[O-])c(Nc2cccc3ccccc23)c([N+](=O)[O-])c1 | 0.879 ± 0.05 | 1.05 ± 0.068 | 0.888 ± 0.074 | 0.965 ± 0.057 | 1.31 ± 0.12 | 1.13 ± 0.22 | 1.01 (active) |
| CN(C)c1nc(CNS(C)(=O)=O)nc(N2CCCCC2)n1 | 1 ± 0.092 | 1.08 ± 0.091 | 1.03 ± 0.044 | 0.991 ± 0.044 | 1.03 ± 0.071 | 0.965 ± 0.21 | 1 (active) |
| Cc1cc(C(=O)NNCc2ccccc2)no1 [Prestw-795] | 1.09 ± 0.18 | 1.18 ± 0.11 | 0.992 ± 0.076 | 0.958 ± 0.026 | 1.06 ± 0.24 | 1.29 ± 0.14 | 0.997 (active) |
| CCC(Oc1ccccc1)C(=O)Nc1cc([N+](=O)[O-])ccc1C (centres undefined) | 0.91 ± 0.059 | 0.865 ± 0.073 | 0.987 ± 0.036 | 0.902 ± 0.042 | 0.997 ± 0.11 | 0.973 ± 0.14 | 1 (active) |
| NC(=O)CC[C@H](N)C(=O)O | 0.931 ± 0.076 | 0.998 ± 0.096 | 0.982 ± 0.023 | 0.949 ± 0.082 | 0.998 ± 0.039 | 1.04 ± 0.11 | 1.01 (active) |
| O=C(C=Cc1cccnc1)c1cc2ccc1CCc1ccc(cc1)CC2 | 1.03 ± 0.058 | 0.76 ± 0.071 | 0.752 ± 0.05 | 0.639 ± 0.023 | 0.998 ± 0.063 | 1.03 ± 0.35 | 1.01 (active) |
| CCOC(=O)C1=C(COCCN)NC(C)=C(C(=O)OC)C1c1ccccc1Cl.O=S(=O)(O)c1ccccc1 (centres undefined) | 0.921 ± 0.14 | 1.33 ± 0.18 | 3.73 ± 0.3 | 0.449 ± 0.058 | 1.55 ± 0.2 | 5.89 ± 1.2 | 0.0981 (inactive) |
| CCOC(=O)C1CCCN(S(=O)(=O)Cc2ccccc2)C1 (centres undefined) | 0.766 ± 0.067 | 0.879 ± 0.043 | 1.02 ± 0.089 | 0.814 ± 0.04 | 1.42 ± 0.096 | 1.53 ± 0.14 | 1.01 (active) |
| CC(=O)n1cc(C=C(C)[N+](=O)[O-])c2ccccc21 | 1.07 ± 0.091 | 0.607 ± 0.079 | 0.419 ± 0.055 | 0.445 ± 0.015 | 0.297 ± 0.11 | 0.183 ± 0.067 | 0.861 (active) |
| CN(C)CCS(=O)c1ccccc1 (centres undefined) | 0.955 ± 0.08 | 0.907 ± 0.071 | 1.16 ± 0.21 | 0.983 ± 0.038 | 1.32 ± 0.23 | 1.39 ± 0.27 | 1.04 (active) |
| Cc1cc(C)nc(SCCCCSc2nc(C)cc(C)n2)n1 | 1.03 ± 0.062 | 0.975 ± 0.14 | 0.944 ± 0.025 | 1.13 ± 0.14 | 0.979 ± 0.11 | 0.909 ± 0.21 | 0.996 (active) |
| O=C(CCn1c(=O)oc2ccccc21)Nc1ccccc1 | 1.03 ± 0.17 | 1.22 ± 0.19 | 0.881 ± 0.08 | 0.969 ± 0.032 | 1.16 ± 0.19 | 1.06 ± 0.13 | 0.998 (active) |
| CCc1cccc2c3c([nH]c12)C(CC)(CC(=O)O)OCC3 (centres undefined) [Prestw-231] | 0.957 ± 0.25 | 0.995 ± 0.066 | 1.19 ± 0.15 | 0.926 ± 0.039 | 1.24 ± 0.15 | 1.32 ± 0.24 | 0.989 (active) |
| O=C(NCC1(O)CCc2ccccc2C1)Nc1ccccc1C(F)(F)F (centres undefined) | 0.914 ± 0.18 | 1.02 ± 0.11 | 1.18 ± 0.074 | 0.973 ± 0.05 | 1.17 ± 0.2 | 1.31 ± 0.42 | 0.908 (active) |
| CN1CCCC(n2nc(Cc3ccc(Cl)cc3)c3ccccc3c2=O)CC1.Cl (centres undefined) | 0.135 ± 0.008 | 0.929 ± 0.12 | 1.42 ± 0.26 | 1.12 ± 0.14 | 1.19 ± 0.22 | 1.35 ± 0.4 | 0.587 (inactive) |
| Cc1cc(OC2CN(C(=O)CSCc3ccccc3)C2)cc(=O)n1C1CC1 | 1.12 ± 0.056 | 1.07 ± 0.085 | 0.994 ± 0.05 | 0.658 ± 0.034 | 0.986 ± 0.086 | 1.11 ± 0.31 | 1 (active) |
| Cc1cc(-n2cc(C(=O)N3CCOCC3)nn2)ccc1F | 1.06 ± 0.33 | 1.1 ± 0.075 | 1.02 ± 0.065 | 0.98 ± 0.045 | 1.01 ± 0.17 | 1.14 ± 0.17 | 0.991 (active) |
| CC(C)CSc1nnc2c(n1)[nH]c1ccccc12 | 1.06 ± 0.083 | 1.01 ± 0.072 | 0.967 ± 0.039 | 0.955 ± 0.2 | 1.05 ± 0.047 | 0.885 ± 0.14 | 0.998 (active) |
| Cc1ccc(CNC(=O)C(=O)NC2CCCCC2)cc1 | 1 ± 0.094 | 0.956 ± 0.11 | 0.963 ± 0.091 | 0.97 ± 0.025 | 1.46 ± 0.2 | 1.11 ± 0.21 | 1.01 (active) |
| Cc1cc(CNC(=O)CCc2ccc(S(C)(=O)=O)cc2)c(C)o1 | 1.24 ± 0.44 | 1.03 ± 0.084 | 1.04 ± 0.066 | 0.928 ± 0.046 | 0.97 ± 0.18 | 1 ± 0.11 | 0.999 (active) |
| COc1ccc(C2Sc3ccccc3N(CCN(C)C)C(=O)C2OC(C)=O)cc1.Cl (centres undefined) | 1.01 ± 0.29 | 1 ± 0.05 | 1.08 ± 0.092 | 0.966 ± 0.033 | 1.15 ± 0.15 | 1.2 ± 0.12 | 0.992 (active) |
| CC1=NN(C(=O)CCCc2ccccc2)C(O)(c2ccc(Cl)cc2)C1 (centres undefined) | 0.923 ± 0.1 | 1 ± 0.13 | 1.02 ± 0.049 | 0.899 ± 0.2 | 1.1 ± 0.065 | 1.13 ± 0.15 | 0.999 (active) |
